Results from PubChem BioAssay AID686979 (National Center for Advancing Translational Sciences (NCATS), 2013).
Hit rate of the full screen: of about 420,000 compounds, about 50,000 (12%) were called active. A call without a number means that no potency is given here. About 26% were inconclusive and are not listed. Calls come from the whole dose curve; as a rule, active = well fitted inhibition curve with a large enough effect; inconclusive = small, poorly fitted or top-dose-only effect; inactive = flat fitted curve, though single readings scatter. This excerpt belongs to a sample that is enriched for actives.

Assay: qHTS for Inhibitors of human tyrosyl-DNA phosphodiesterase 1 (TDP1): qHTS in cells in presence of CPT; note: nearly all actives have a fitted effect of over 55% in size
Conditions: chicken DT40 Tdp1-/-;hTDP1 cells + 20 nM CPT, ATP luminescence, 48 h; series mostly up to 46.2 µM
In short: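 Chicken DT40 Tdp1-/- cells complemented with human TDP1, 400 cells/well, exposed to compounds plus 20 nM camptothecin for at least 48 h at 37 C; viability read as ATP content by CellTiter-Glo luminescence.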
Potency is the fitted concentration of half-maximal effect.

Structure (SMILES) | Potency
O=C(CCl)N(Cc1cccc([N+](=O)[O-])c1)c1cccc(Cl)c1 | 2.31 µM (active)
CCCCN(CC)CCCNC(=O)Cn1ncc2c([nH]c3ccc(C)cc32)c1=O | inactive
CC(C)(C)c1ccc(C(=O)NCC(c2ccc(Cl)cc2)N2CCOCC2)cc1 (configuration not stated) | 23.1 µM (active)
CCCCc1nc2cc(C(=O)NCCc3cnn(C)c3)ccc2o1 | inactive
CCC(=O)c1c[nH]c(C(=O)NCC2CCCO2)c1 (configuration not stated) | inactive
COc1ccccc1C(=O)N/C(=C/c1ccco1)C(=O)Nc1ccc(C(=O)O)cc1 | inactive
COCC1CCN(C(=O)c2ccc3oc(Cc4ccccc4)nc3c2)C1 (configuration not stated) | inactive
Cc1ccc2sc(NNC(=O)c3ccc4c(c3)OCCO4)nc2c1C | inactive
Cc1ccc(SC(CC(=O)c2ccc(C(C)(C)C)cc2)C(=O)O)cc1 (configuration not stated) | 3.66 µM (active)
COc1cc2nc(N3CCCN(C)CC3)nc(NC3CC3)c2cc1OC | 7.94 µM (active)
CC(CCc1ccccc1)NC(=O)c1ccc(Br)o1 (configuration not stated) | inactive
Cc1cc([N+](=O)[O-])c(NC2CCCCC2)c([N+](=O)[O-])c1 | inactive
O=C(NC(=S)Nc1ccc(Cl)c(C(=O)O)c1)c1cncc(Br)c1 | inactive
CN(C)S(=O)(=O)N1CCC(Oc2cccc(C(=O)NCCCC3CCCC3)c2)CC1 | 18.4 µM (active)
COC(=O)C[n+]1cccc2ccccc21 | inactive
COc1ccc2oc(C)c(NC(C)=O)c2c1 | inactive
CC(C)C[C@H]1CNC(=O)C(=O)N1C[C@@H]1CCCN1C[C@H](Cc1ccccc1)N1C[C@H](CC(C)C)N(CC2CCCCCC2)C(=O)C1=O | inactive
COc1ccc(/C=C/c2noc(-c3ccccc3OC(C)=O)n2)cc1 | inactive
Cc1ccc(S(=O)(=O)NC(=O)c2cccc(C)c2)cc1 | inactive
CN(C)S(=O)(=O)c1ccc(N2CCCC2)c(C(=O)Nc2cccc(F)c2)c1 | inactive
CCCc1nc2c([nH]1)C(c1cccnc1)C(C#N)=C(N)O2 (configuration not stated) | inactive
CCOc1ccc(C(CC(=O)O)NC(=O)C23CC4CC(CC(C4)C2)C3)cc1OC (configuration not stated) | inactive
O=C(N/C(=C\c1ccc(O)cc1)C(=O)N1CCCCC1)c1ccccc1 | inactive
Cc1cccc(-n2nc3c(c2NC(=O)c2cc4ccccc4o2)CS(=O)(=O)C3)c1 | inactive
CCOc1cc(N2CCOCC2)c(OCC)cc1NC(=O)c1ccc(C)s1 | 9.2 µM (active)
COc1ccc(-c2c(-c3ccc(OC)cc3O)nc(C)nc2C(F)(F)F)cc1 | inactive
Cc1cccc(CSc2nnc(NC(=O)CSc3nnc(C)s3)s2)c1 | inactive
